This passage reports inhibition results from PubChem BioAssay.

Calls of active or inactive are those of the source. How the calls were made is not given here.

Chain of Pantothenate synthetase (Mycobacterium tuberculosis (strain ATCC 25618 / H37Rv)) (P9WIL5 whole entry, looked up): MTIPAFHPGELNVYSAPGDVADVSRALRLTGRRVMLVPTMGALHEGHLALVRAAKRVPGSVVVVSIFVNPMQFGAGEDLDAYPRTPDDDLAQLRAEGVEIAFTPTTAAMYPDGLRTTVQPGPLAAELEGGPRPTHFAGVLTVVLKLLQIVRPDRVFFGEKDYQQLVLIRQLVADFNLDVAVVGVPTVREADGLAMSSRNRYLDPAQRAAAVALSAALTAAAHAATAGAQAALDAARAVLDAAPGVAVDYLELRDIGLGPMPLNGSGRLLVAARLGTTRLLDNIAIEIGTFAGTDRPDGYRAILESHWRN

This assay has as its target Pantothenate synthetase (Mycobacterium tuberculosis (strain ATCC 25618 / H37Rv)) (UniProt P9WIL5). The experiment in a line: Coupled enzyme confirmation of inhibitors against recombinant Mtb PanC (AID 375).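 Further: 0% = full reaction with vehicle and 100% = no enzyme background.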 Particulars: coupled enzyme assay; at 10 µM, active compounds read high.
As to `O=C(CSc1nc2ccccc2n1CC(=O)N1CCCC1)Nc1nccs1`, the inhibition – broadly, the relative decrease from the control value, in per cent – is 0% (inactive).
Under `CCOC(=O)c1sc(NC(=O)CNC(=O)Cn2cnc3sc(C)c(C)c3c2=O)nc1C` stands 0% (inactive).
As for `COc1ccc(S(=O)(=O)NCc2ccc3c(c2)OCO3)cc1C(=O)O`, the inhibition was 5% (inactive).
Under `Clc1ccc2c(c1)C(N1CCNCC1)=Nc1ccccc1O2` stands 8% (inactive).
As for `CCN1CCN(Cc2ccc(NC(=O)Nc3ccccc3)cc2)CC1`, the figure is 1% (inactive).
As for `CSc1cccc(NC(=O)C2CCN(S(=O)(=O)c3ccc(F)cc3)CC2)c1`, the inhibition is 0% (inactive).
As for `CN1CC[n+]2cnc3ccccc3c21`, the figure is 1% (inactive).
Regarding `Cc1ccc(CSc2nc3c(c(=O)[nH]2)C(c2ccncc2)C2=C(CCCC2=O)N3)cc1` (stereo not given), the inhibition was 4% (inactive).
Under `COc1ccc(S(=O)(=O)N2CCN(CC(=O)Nc3ccc(F)c(F)c3)CC2)cc1` stands 7% (inactive); under `COc1ccc(NC(=O)Nc2ccc(C)cc2OC(F)F)cc1OC`, 3% (inactive); under `O=C1NC(Cc2c[nH]c3ccccc23)C(=O)N1CCOc1ccccc1` (stereo not given), 2% (inactive).
As for `CN1C(=O)CC(N2CCC(C(N)=O)(N3CCCCC3)CC2)C1=O` (stereo not given), the figure is 0% (inactive); as for `Cc1nc(NC(=O)C23CCC(C)(C(=O)O2)C3(C)C)sc1C` (stereo not given), 0% (inactive); as for `O=S1(=O)C=CC(Nc2cccc(Cl)c2)C1` (stereo not given), 0% (inactive).
As for `COc1cccc(-c2csc3nnc(SCC(=O)c4ccc(NC(C)=O)cc4)n23)c1`, the figure is 1% (inactive); as for `COCCN(CC(=O)NCc1ccccc1)C(=O)CCC(=O)Nc1ccccn1`, 0% (inactive).
Take `CCC(=O)N1CCc2cc(Br)cc(S(=O)(=O)CCC(=O)NCC3CCCO3)c21` (stereo not given): the inhibition is 0% (inactive).
As to `COc1ccc(NC(=O)CC2Sc3ncnn3C2=O)cc1` (stereo not given), the inhibition is 0% (inactive).
As for `Cc1ccccc1NS(=O)(=O)c1cc(C(=O)N2CCCC2)ccc1C`, the figure is 0% (inactive); as for `N#Cc1c(-c2ccc3c(c2)OCO3)csc1N`, 9% (inactive); as for `Cc1cc(C)n(Cc2nc3ccccc3n2C)n1`, 0% (inactive).
Under `Oc1ccccc1-c1nnc(COc2ccc(Cl)cc2Cl)o1` stands 1% (inactive); under `CC(=O)c1cccc(NC(=O)CCNS(=O)(=O)c2cccc3nsnc23)c1`, 0% (inactive).
As for `CC(=O)O[C@]1(C(C)=O)CC[C@H]2[C@@H]3C=C(Cl)C4=CC(=O)CC[C@]4(C)[C@H]3CC[C@@]21C`, the figure is 0% (inactive); as for `O=[n+]1c2c(n([O-])c3cc(F)c(N4CCCC4)cc31)CCC2`, 9% (inactive).
Turning to `CC1CCCCN1CCNC(=O)C1CCN(S(=O)(=O)c2cccc3cccnc23)CC1` (stereo not given), the inhibition was 0% (inactive).
Under `COc1cc(NC2=CC(=O)CC(C)(C)C2)cc(OC)c1` stands 0% (inactive); under `CNS(=O)(=O)c1cccc(C(=O)OCC(=O)c2cc(C)n(-c3ccc4c(c3)OCO4)c2C)c1`, 0% (inactive).
Under `NC(=O)CSc1nnc(-c2ccc(O)cc2)n1Cc1ccco1` stands 0% (inactive).
As for `CCOC(=O)CSc1nc2ccccc2n1CC(=O)N1CCN(c2ccccc2)CC1`, the figure is 0% (inactive).
As to `O=C(CN1CCOCC1)Nc1cccc(C(=O)Nc2cccc(C(F)(F)F)c2)c1`, the inhibition was 2% (inactive).
As for `CNc1nnc(-c2cccc(N(C)C)c2)s1`, the figure is 0% (inactive); as for `Nc1nc(CSCc2ccccc2)nc(N2CCOCC2)n1`, 1% (inactive).
Under `O=C(CN(Cc1ccco1)C(=O)CNS(=O)(=O)c1ccc(Cl)cc1)NCc1ccc(F)cc1` stands 3% (inactive); under `COc1cccc(NC(=O)c2ccccc2NS(C)(=O)=O)c1`, 0% (inactive); under `O=C(NCCCN1CCN(Cc2ccccc2)CC1)C1CCN(c2nnc(-n3cccc3)s2)CC1`, 0% (inactive).
Under `O=C(Nc1ccc(NC(=O)C2CC2)cn1)c1ccccc1Cl` stands 0% (inactive); under `CCc1nnc(NC(=O)CSc2nc3ccccc3s2)s1`, 2% (inactive); under `Cc1cccc(N2CCN(C(=O)C3CCCN(S(=O)(=O)c4cnc[nH]4)C3)CC2C)c1` (stereo not given), 0% (inactive).
As to `CC(=O)N1CCN=C1SCc1ccc(Br)cc1`, the inhibition was 4% (inactive).
